From PubChem BioAssay AID1851 (National Center for Advancing Translational Sciences (NCATS), 2009)
Among all 16,000 compounds or so, about 5,800 (36%) were called active. Another 23% or so got no clear call; they are omitted. Calls follow the shape of the dose curve; as a rule, active = well fitted curve in the direction sought with a large enough effect; inconclusive = small, poorly fitted or top-dose-only effect, or effect the other way; inactive = no such curve, though single readings can be large or run the other way. The list shows a part of the results.

What follows are compounds tested against Cytochrome P450 2C19 (Homo sapiens) (UniProt P33261) (assay: Cytochrome panel assay with activity outcomes). Conditions: recombinant CYP, pro-luciferin dealkylation, luminescence, p450-cyp2c19; series mostly up to 57.1 µM; activity, negative = inhibition: at the top concentration.
% is scaled to controls: 0 for no effect and ±100 for the full control effect.

Cytochrome P450 2C19 (Homo sapiens), sequence (P33261 whole entry, looked up): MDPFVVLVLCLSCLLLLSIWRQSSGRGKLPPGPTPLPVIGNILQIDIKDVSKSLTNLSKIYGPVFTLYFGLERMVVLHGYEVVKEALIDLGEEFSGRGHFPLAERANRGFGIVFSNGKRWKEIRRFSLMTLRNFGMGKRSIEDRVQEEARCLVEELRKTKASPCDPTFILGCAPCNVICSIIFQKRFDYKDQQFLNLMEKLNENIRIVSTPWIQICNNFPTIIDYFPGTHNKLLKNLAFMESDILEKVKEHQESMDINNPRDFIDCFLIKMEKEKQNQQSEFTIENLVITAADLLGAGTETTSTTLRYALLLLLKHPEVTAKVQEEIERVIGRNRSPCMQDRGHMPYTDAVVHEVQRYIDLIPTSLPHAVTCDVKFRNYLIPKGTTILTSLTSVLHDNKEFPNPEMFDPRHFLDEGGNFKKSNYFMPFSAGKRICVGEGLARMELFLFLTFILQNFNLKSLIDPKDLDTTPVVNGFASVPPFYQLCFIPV

AC50, inactive:
CC(C)C(NC(=O)OCc1ccccc1)C(=O)O (centres undefined)

AC50, active:
Cn1nc(C(F)(F)F)c(C(=O)Nc2ccc(F)cc2F)c1Sc1cccc(C(F)(F)F)c1 0.501 µM
COc1ccc2cc(C(=O)CCC(=O)O)ccc2c1 2 µM
CC1(C)Cc2c(ccc3ccccc23)C(=O)N1 10 µM
CCN(CCCNC(=O)CC(C(=O)N1CCc2ccccc21)n1ccnc1)c1ccccc1 (centres undefined) 0.562 µM
CCCCCOc1ccc(OC(=O)c2ccncc2)cc1 3.16 µM
Cc1ccccc1C(=O)N/N=C/c1ccncc1 39.8 µM
Cc1ccc(S(=O)(=O)Nc2nc(C)c(NC(=O)Nc3ccc(Cl)cc3Cl)s2)cc1 14.1 µM
O=C(NC1CCCC1)c1cccnc1N1CCCCCC1 8.91 µM
COc1ccccc1CNc1ncnc2ccc(-c3cccc(C#N)c3)cc12 5.01 µM
FC(F)(F)c1ccccc1-c1ccc2ncnc(NCc3cccnc3)c2c1 0.00794 µM
COc1ccc(CNc2ccnc(-c3cccc(C#N)c3)n2)c(OC)c1 3.98 µM
COc1cccc2cc(C(=O)CC3(O)C(=O)N(Cc4ccccc4)c4ccccc43)c(=O)oc12 (centres undefined) 25.1 µM
COC(=O)Cn1c(=O)c2c(nc(Br)n2Cc2ccccc2Cl)n(C)c1=O 0.891 µM
Cc1ccc(C)n1N1C(=O)/C(=C\c2ccc(Cl)cc2)SC1=S 7.94 µM
CC(C)n1nnnc1SCC(=O)NCc1ccc2c(c1)OCO2 5.01 µM
Cc1cccc2c1OCC/C2=N\NC(=O)COc1ccccc1 3.16 µM
O=C(CSc1nnnn1-c1ccccc1)NCc1cccs1 0.891 µM
Cc1nn(C)c(Cl)c1NC(=O)OCc1ccc(Cl)cc1Cl 2.24 µM
COCCNc1cc(-c2ccccc2C(F)(F)F)ncn1 7.94 µM
C=CCSC1=Nc2sccc2C2=NC(=O)CN12 7.94 µM
CCCCC(=O)NC(=S)Nc1cccc(NC(=O)CC)c1 10 µM
CCOC(=O)c1cc(-c2ccc(Cl)cc2)nc2c1c(C)nn2CCC#N 14.1 µM
COC(=O)C1=C(C)C(c2ccc(OC)cc2)NC(=S)N1 (centres undefined) 14.1 µM
COc1cc(C2C(C#N)=C(N)N(Nc3ccccc3)C3=C2C(=O)CC(C)(C)C3)ccc1OCc1ccccc1 (centres undefined) 6.31 µM
O=C(Nc1ccc(S(=O)(=O)N2CCCCC2)cc1)c1ccc(CN2CCc3ccccc3C2)cc1 7.94 µM
Cc1cc(OCC(F)(F)C(F)(F)C(F)(F)C(F)(F)C(F)(F)C(F)F)nc(N)n1 3.16 µM
Cc1nc(SCc2cccc(Oc3ccccc3)c2)n[nH]1 5.01 µM
COc1ccc2c(C=Nc3c(C)n(C)n(-c4ccccc4)c3=O)c(O)n(Cc3ccco3)c(=O)c2c1 10 µM
COc1ccccc1C1=NOC(COC(=O)c2ccc3ccccc3n2)C1 (centres undefined) 15.8 µM
COc1ccc(-n2c(=O)c(CCc3ccccc3)nc3cnc(OC)nc32)cc1 6.31 µM
CCOC(=O)C1=C(N)n2c(s/c(=C\c3ccco3)c2=O)=C(C(=O)OCC)C1c1ccco1 (centres undefined) 8.91 µM
Nc1nc(N)c(-c2cccc(C(F)(F)F)c2)c(Cc2cccc(C(F)(F)F)c2)n1 2.51 µM
COc1ccc(CCN2C(=O)C(Oc3ccccc3C)C2c2ccc3c(c2)OCO3)cc1OC (centres undefined) 0.501 µM
O=C1CN(C(=O)c2ccc(Br)o2)C(c2ccc(F)cc2)c2cc(Cl)ccc2N1 (centres undefined) 7.94 µM
COc1cc([N+](=O)[O-])ccc1NC(=O)CCCOc1cccc(C)c1 3.98 µM
CCOC(=O)C1(S(=O)(=O)c2ccc(Cl)cc2)CCN(Cc2ccc(Cl)cc2)CC1 2.24 µM
CN(Cc1ccco1)c1cc(-c2ccccc2C(F)(F)F)ncn1 10 µM
CCOC(=O)COc1c(OC)cc(Cl)cc1C1Nc2ccccc2C(=O)N1c1ccc(F)cc1 (centres undefined) 0.501 µM
Clc1ccc(CN2CCCN(Cc3ccc(Cl)cc3)C2c2cc3ccccc3c3ccccc23)cc1 0.794 µM
Cc1ccccc1OCCCn1c(=O)sc2ccccc21 1 µM
C=CC(=O)NC(C)(C)Cc1ccccc1 14.1 µM
COc1ccc(C(=O)CN(C(=O)c2ccc(Cl)cc2)N2C(=O)c3ccccc3C2=O)cc1 4.47 µM
O=C(c1ccc2c(=O)n(CC3CCCO3)c(=S)[nH]c2c1)N1CCN(c2ccccc2)CC1 (centres undefined) 11.2 µM
Cc1cccc(NC(=O)CSc2nc(COc3ccccc3)nc3ccccc23)c1C 2 µM
CS(=O)(=O)Nc1cccc(-c2ccc3ncnc(NCc4cccs4)c3c2)c1 15.8 µM
c1ccc(-c2nc3ccccc3o2)nc1 14.1 µM
CCCCCCCCC(=O)N/N=C/c1ccccn1 5.01 µM
CC(C)[C@H](N)c1nnc(SC/C=C/c2ccccc2)o1 2 µM
N#C/C(=C\c1ccc(O)c(O)c1)C(=O)NCCCc1ccccc1 10 µM
N#Cc1c(NC(=O)CCN2C(=O)c3ccccc3C2=O)oc(-c2ccccc2)c1-c1ccccc1 3.16 µM

activity, negative = inhibition, inactive:
O=C(O)/C=C\C(=O)N1Cc2cc3ccccc3nc2C1 21.9% [at 11.4 µM]
O=C1C2[C@@H](c3ccccc3)N[C@@H](c3ccccc3)C1[C@H](c1ccccc1)N[C@H]2c1ccccc1 -2.21% [at 11.4 µM]
N=C(N)[C@H](N=Nc1ccccc1)C(N)=O -26.2% [at 11.4 µM]
Cc1cc(NS(=O)(=O)c2ccc(NC(=O)CN3C(=O)c4ccccc4C3=O)cc2)nc(C)n1 -23.3%
O=C(Oc1ccccc1)N1CCC2(CCCN(c3cccc(-c4ccccc4)c3)C2)CC1 -3.32%
CCC(C)[C@H](NC(=O)NC1CCN(Cc2ccccc2)CC1)C(=O)OC (some centres undefined) -5.66%
CC(C)NC(=O)N1CC2(CCN(S(=O)(=O)c3ccccc3)CC2)C1 14.7%
COc1ccc(C[C@H](N)C(=O)N[C@@H]2[C@H](O)[C@H](n3cnc4c(N(C)C)ncnc43)O[C@@H]2CO)cc1 10.8% [at 25.6 µM]
CC(=O)N1CCC[C@@]2(CCN(Cc3nccs3)C2)C1 -16.1%
COC(=O)[C@@]1(Cc2ccc(OC)cc2)[C@@H]2[C@@H](CC(=O)[C@H]2CC(=O)C(=O)N(C)C)CN1C(=O)c1ccccc1 -29.2%
CCNc1ncc2nc(-c3cc(F)cc(F)c3)c(=O)n(Cc3cccs3)c2n1 2.98%
CC(=O)NCCNc1ncnc2ccc(-c3ccoc3)cc12 2.38%
CSCC[C@@H]1NC(=O)C/C=C\[C@@H](C)COC(=O)[C@@H](C)COC1=O 30.8% [at 11.4 µM]
C1CCN(CC[C@@H]2CCCCN2)CC1 0.696% [at 11.4 µM]
NC(=O)c1nn(-c2ccccc2)c(=O)cc1O -3.79%
C[C@@H](c1ccccc1)N1C(=O)[C@H]2[C@H]3[C@H](O)[C@H](O)C/C(=N/OCc4ccccc4)[C@@H]3CC[C@@H]2C1=O -24.2% [at 11.4 µM]
CS(=O)(=O)c1ccc([C@H](O)[C@H](CO)NC(=O)C(Cl)Cl)cc1 -51.5% [at 25.6 µM]
CC1(C)CCCN(C(=O)c2coc(=O)c(Br)c2)C1 -17.6%
O=C(O)/C=C\c1cnc[nH]1 -4.94%
COc1cc(NC(=O)c2c(F)cccc2F)nc(OC)n1 -15.5%
CCNc1ncc2nc(-c3cn(C)c4ccccc34)c(=O)n(Cc3cccc(OC)c3)c2n1 -30.7%
N#C/C(=C\NC(=S)c1ccncc1)c1nc2ccccc2s1 -29.2% [at 11.4 µM]
O=C1C2=CC[C@H]3C(=O)N(c4cccc(Oc5ccccc5)c4)C(=O)[C@@H]3[C@@H]2[C@H](O)[C@@H]2O[C@H]12 2.5% [at 11.4 µM]
CCCC(=O)Nc1nc2n(n1)C(c1ccccc1)CC(=O)N2 (centres undefined) -16.8%
CCOC(=O)c1ccc(S(=O)(=O)N2CCN(C)CC2)cc1 -29.5%
CO[C@@H]1COC(=O)C/C=C\[C@H](C)COC(=O)[C@H](C)NC(=O)C/C=C\[C@H]1C -28.2% [at 11.4 µM]
CCCCN(CC)S(=O)(=O)c1ccc(C(=O)Nc2nnc(CSC)o2)cc1 -8.71%
Cc1ccc2c(c1)/C(=N/OC(=O)c1ccc(F)cc1)CCS2 -3.53%
O=C1NC(=S)N/C1=C/c1cccc([N+](=O)[O-])c1O -7.68%
CN(C)Cc1ccccc1-c1ccc2ncnc(NCc3ccccc3)c2c1 -37.6%
C=CC[C@@H]1C=C[C@H](O/N=C\[C@@H](C)[C@H](OCc2ccccc2)C(C)C)[C@H](CO)O1 -27.4% [at 11.4 µM]
COc1cc(OC)cc(C(=O)Nn2cc(C(=O)N3CCN(C)CC3)c3ccccc3c2=O)c1 -11.9%
Cc1[nH]c2ccccc2c1-c1cc(-c2cc(-c3c(C)[nH]c4ccccc34)on2)no1 0.833% [at 11.4 µM]
CC(C)=CCNc1ncnc2nc[nH]c12 26.8% [at 11.4 µM]
C[C@@H](C(=O)Nc1ccc2ccccc2c1)[C@@H]1C[C@@]1(C)[C@@H](NC(=O)Oc1ccc(F)cc1)c1ccccc1 -43.6%
C[C@@]1(C(=O)O)CCC[C@@H]1C(=O)O 40% [at 11.4 µM]
Cc1cc2c(nc1C)CCCN2C[C@@H](O)CN1CCN(C)CC1 4.3% [at 11.4 µM]
CN(C)C(=O)CSC1c2ccccc2C(=O)N1c1ccccc1 (centres undefined) -16%
N[C@@]1(C(=O)O)CN[C@H](C(=O)O)C1 -7.35%
C#CCCCO/N=C1/C[C@@H](O)[C@@H](O)[C@@H]2[C@@H]3C(=O)N(C[C@@H]4CCCO4)C(=O)[C@H]3CC[C@H]12 -15.3% [at 11.4 µM]
COc1cccc2c1[C@@H]1CN(CCCCn3c(=O)[nH]c4c(sc5ncc(-c6ccccc6)nc54)c3=O)C[C@H]1CO2 -32.6%
COc1cccc(Nc2ncc3nc(-c4cn(C)c5ccccc45)c(=O)n(CCC#N)c3n2)c1 -12%
CCOC(=O)N/N=C1/C[C@@H](O)[C@@H](O)[C@@H]2[C@@H]3C(=O)N(C4CCCCC4)C(=O)[C@H]3CC[C@H]12 9.98% [at 11.4 µM]
CS(=O)(=O)Nc1cccc(-c2cncnc2Nc2ccc(F)cc2)c1 -34.9%
CN1CCN(c2ccnc(-c3ccoc3)n2)CC1 -64.3%
CN1CCCC2(CCN(S(=O)(=O)c3ccccc3)CC2)C1 1.18%
O=C(O)c1ccccc1C(=O)NNc1ccc(F)cc1 -84.8%
CN1CCCC2(CCN(C(=O)c3cccn3C)CC2)C1 -6.51%
